Laboratory results: PubChem BioAssay (NCATS)
Results filed as inconclusive are left out. Entries that show only a call come without a potency. Activity calls are given as the source filed them. Unless noted, the call rests on the fitted dose curve; in most records, active means well fitted curve in the direction sought with a large enough effect; inconclusive means small, poorly fitted or top-dose-only effect, or another doubt; inactive means no such curve, though single readings can be large; an effect the other way counts as inactive or inconclusive.

How the values were obtained:
[1] = biological target: Cytochrome P450 1A2 (Homo sapiens) (UniProt P05177); assay: p450-cyp1a2 (AID 410; calls by dose curve; further: potency means the concentration at half of the fitted maximal effect); conditions: recombinant CYP1A2, luciferin-ME demethylation, luminescence; series mostly up to 57 µM
In short: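 20nM CYP1A2, 100uM Luciferin-ME (=Km), 100mM KPO4; cpd 10 min RT; +NADPH regen, 60 min RT; stop/detect 20 min; luminescence. Normalized to furafylline 57 uM = full inhibition.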

[2] = biological target: Mitogen-activated protein kinase 10 (Mus musculus) (UniProt Q61831); assay: JNK3 AlphaScreen Assay (AID 530; active means well fitted curve in either direction with a large enough effect, not every such curve was filed as active;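 further: kinase came from lysate of stimulated human HepG2 cells; signal reports phosphorylation of biotinylated GST-cJun 1-79 at Ser73 with 10 µM ATP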); conditions: JNK3 lysate, c-Jun phosphorylation; series mostly up to 57.1 µM
In short: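 Biotinylated GST-cJun(1-79) served as substrate for JNK3 in HepG2 lysates stimulated with IL-1beta and TNF-alpha. ATP was 10 uM final, pH 7.6. Ser73 phosphorylation was quantified by AlphaScreen (680 nm excitation).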

[3] = biological target: 3',5'-cyclic-AMP phosphodiesterase 4B (Homo sapiens) (UniProt Q07343); assay: qHTS Assay for Inhibitors of PDE-IV (AID 607; active means well fitted activation curve with a large enough effect in the main read-out, with a control signal flat, not every such curve was filed as active); conditions: HEK293 ACTOne CNG channel cells, membrane potential fluorescence; series mostly up to 22.9 µM
In short: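 Cell-based read-out of cAMP via a modified cyclic nucleotide-gated channel and membrane potential dye (535/590 nm) in HEK293 cells expressing PDE4 endogenously. Compounds tested up to 22.9 uM final; 100 uM RO 20-1724 reference.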

[4] = biological target: Cytochrome P450 3A4 (Homo sapiens) (UniProt P08684); assay: qHTS Assay for Activators of Cytochrome P450 3A4 (AID 885); conditions: recombinant CYP3A4, Luciferin-PPXE luminescence, 60 min; series mostly up to 57.1 µM; further: nearly all actives have a fitted effect of over 65% in size
In short: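 Luminescent readout of luciferin formed from 25 uM Luciferin-PPXE (KM level) by 20 nM CYP3A4 in 200 mM KPO4, with 60 min NADPH-driven reaction at room temperature after 10 min compound exposure. Ketoconazole (57 uM) defined 100% inhibition.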

[5] = biological target: Cytochrome P450 2C9 (Homo sapiens) (UniProt P11712); assay: qHTS Assay for Inhibitors and Substrates of Cytochrome P450 2C9 (AID 883); conditions: recombinant CYP2C9, luciferin-H luminescence, 60 min; series mostly up to 57.1 µM; further: potency means the concentration at half of the fitted maximal effect; nearly all actives have a fitted effect of over 60% in size
In short: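 Human CYP2C9 (10nM) hydroxylated Luciferin-H (100uM, at its KM) to luciferin in 25mM KPO4. Compound was preincubated 10 min at 37C, then NADPH regeneration started a 60 min reaction at 37C. Luminescence was read after detection reagent, normalized to 57uM sulphaphenazole.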

[6] = biological target: Cytochrome P450 3A4 (Homo sapiens) (UniProt P08684); assay: qHTS Assay for Inhibitors and Substrates of Cytochrome P450 3A4 (AID 884); conditions: recombinant CYP3A4, Luciferin-PPXE luminescence; series mostly up to 57.1 µM; further: potency means the concentration at half of the fitted maximal effect; nearly all actives have a fitted effect of over 50% in size
In short: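 Luminescent readout of luciferin produced by CYP3A4 (20 nM) dealkylation of Luciferin-PPXE, 25 uM (its KM). NADPH-driven reaction ran 60 min at RT after 10 min compound preincubation; data scaled to 57 uM ketoconazole as 100% inhibition.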

[7] = biological target: Cytochrome P450 2C19 (Homo sapiens) (UniProt P33261); assay: qHTS Assay for Inhibitors and Substrates of Cytochrome P450 2C19 (AID 899); conditions: recombinant CYP2C19, luciferin-H EGE luminescence; series mostly up to 57.1 µM; further: nearly all actives have a fitted effect of over 60% in size; further: potency means the concentration at half of the fitted maximal effect
In short: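 Human CYP2C19 (5nM) with Luciferin-H EGE at 10uM (its KM) in 50mM KPO4 was preincubated with compound for 10 min at 37C. NADPH regeneration started a 60 min 37C reaction. Luciferin was read by luminescence, normalized to 57uM ketoconazole.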

[8] = biological target: Cytochrome P450 2D6 (Homo sapiens) (UniProt P10635); assay: qHTS Assay for Inhibitors and Substrates of Cytochrome P450 2D6 (AID 891); conditions: recombinant CYP2D6, luciferin-ME EGE luminescence; series mostly up to 57.1 µM; further: nearly all actives have a fitted effect of over 60% in size; further: potency means the concentration at half of the fitted maximal effect
In short: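 Luminescent read-out of luciferin formed by 5 nM human CYP2D6 demethylating 30 uM Luciferin-ME EGE (Km level) over 60 min at room temperature after NADPH regeneration addition. Data normalized to full inhibition by 1.43 uM quinidine.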

Cytochrome P450 2C19 (Homo sapiens), sequence (P33261 whole entry, looked up): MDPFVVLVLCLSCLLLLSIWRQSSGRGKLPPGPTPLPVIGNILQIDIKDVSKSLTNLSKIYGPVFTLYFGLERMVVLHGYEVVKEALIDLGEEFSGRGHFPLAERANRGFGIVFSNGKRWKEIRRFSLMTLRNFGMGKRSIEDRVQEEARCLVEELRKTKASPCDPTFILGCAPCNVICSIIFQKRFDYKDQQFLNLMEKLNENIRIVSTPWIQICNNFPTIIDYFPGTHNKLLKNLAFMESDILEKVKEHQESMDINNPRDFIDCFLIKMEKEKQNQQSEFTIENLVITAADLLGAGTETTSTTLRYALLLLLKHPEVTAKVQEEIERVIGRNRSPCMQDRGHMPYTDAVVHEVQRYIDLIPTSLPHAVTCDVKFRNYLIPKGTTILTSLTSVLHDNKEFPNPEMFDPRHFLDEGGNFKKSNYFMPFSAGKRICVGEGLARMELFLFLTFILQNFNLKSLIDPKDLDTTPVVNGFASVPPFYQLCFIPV
Cytochrome P450 1A2 (Homo sapiens), sequence (P05177 whole entry, looked up): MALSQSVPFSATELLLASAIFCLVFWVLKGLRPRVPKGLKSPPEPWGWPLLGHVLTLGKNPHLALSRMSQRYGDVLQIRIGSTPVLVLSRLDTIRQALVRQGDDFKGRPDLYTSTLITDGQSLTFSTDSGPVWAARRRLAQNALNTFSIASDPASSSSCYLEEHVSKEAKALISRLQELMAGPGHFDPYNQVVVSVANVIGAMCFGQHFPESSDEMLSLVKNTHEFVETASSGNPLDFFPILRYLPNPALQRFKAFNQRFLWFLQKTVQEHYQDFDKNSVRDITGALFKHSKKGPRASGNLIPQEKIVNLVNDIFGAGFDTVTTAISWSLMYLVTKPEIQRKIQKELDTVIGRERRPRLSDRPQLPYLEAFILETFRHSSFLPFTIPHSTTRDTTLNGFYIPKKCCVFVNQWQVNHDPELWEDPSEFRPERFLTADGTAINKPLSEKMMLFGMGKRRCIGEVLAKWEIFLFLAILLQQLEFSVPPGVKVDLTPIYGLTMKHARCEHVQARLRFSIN
Cytochrome P450 2C9 (Homo sapiens), sequence (P11712 whole entry, looked up): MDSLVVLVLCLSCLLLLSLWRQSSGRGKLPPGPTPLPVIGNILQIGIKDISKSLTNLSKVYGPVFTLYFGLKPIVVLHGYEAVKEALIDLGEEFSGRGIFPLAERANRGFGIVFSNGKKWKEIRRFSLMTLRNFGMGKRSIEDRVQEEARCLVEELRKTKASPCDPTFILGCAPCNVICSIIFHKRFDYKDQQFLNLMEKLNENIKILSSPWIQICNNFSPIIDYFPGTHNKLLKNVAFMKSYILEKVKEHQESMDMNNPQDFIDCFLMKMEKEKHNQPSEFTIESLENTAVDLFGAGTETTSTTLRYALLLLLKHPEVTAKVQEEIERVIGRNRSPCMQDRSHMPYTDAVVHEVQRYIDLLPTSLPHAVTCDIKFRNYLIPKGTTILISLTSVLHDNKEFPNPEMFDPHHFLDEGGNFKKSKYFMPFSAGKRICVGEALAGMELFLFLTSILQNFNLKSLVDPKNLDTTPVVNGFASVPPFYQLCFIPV
3',5'-cyclic-AMP phosphodiesterase 4B (Homo sapiens), sequence (Q07343 whole entry, looked up): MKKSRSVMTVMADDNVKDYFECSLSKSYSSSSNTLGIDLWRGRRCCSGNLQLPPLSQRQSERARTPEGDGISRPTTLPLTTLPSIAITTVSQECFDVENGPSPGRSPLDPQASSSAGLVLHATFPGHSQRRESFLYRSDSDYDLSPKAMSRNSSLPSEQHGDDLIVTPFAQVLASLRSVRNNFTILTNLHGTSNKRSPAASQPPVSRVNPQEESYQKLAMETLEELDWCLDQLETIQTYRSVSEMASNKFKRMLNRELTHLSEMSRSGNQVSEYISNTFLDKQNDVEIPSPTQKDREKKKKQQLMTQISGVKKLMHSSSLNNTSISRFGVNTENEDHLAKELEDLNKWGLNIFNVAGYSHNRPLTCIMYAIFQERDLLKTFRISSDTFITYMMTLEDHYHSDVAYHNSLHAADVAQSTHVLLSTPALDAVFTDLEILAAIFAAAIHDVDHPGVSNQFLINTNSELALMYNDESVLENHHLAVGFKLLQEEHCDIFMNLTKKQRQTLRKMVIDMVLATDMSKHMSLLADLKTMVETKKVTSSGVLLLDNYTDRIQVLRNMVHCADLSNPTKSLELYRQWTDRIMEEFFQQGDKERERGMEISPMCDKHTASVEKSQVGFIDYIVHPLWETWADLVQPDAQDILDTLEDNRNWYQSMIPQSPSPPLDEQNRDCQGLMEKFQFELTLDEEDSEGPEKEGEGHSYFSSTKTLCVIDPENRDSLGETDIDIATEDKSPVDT
Cytochrome P450 3A4 (Homo sapiens), sequence (P08684 whole entry, looked up): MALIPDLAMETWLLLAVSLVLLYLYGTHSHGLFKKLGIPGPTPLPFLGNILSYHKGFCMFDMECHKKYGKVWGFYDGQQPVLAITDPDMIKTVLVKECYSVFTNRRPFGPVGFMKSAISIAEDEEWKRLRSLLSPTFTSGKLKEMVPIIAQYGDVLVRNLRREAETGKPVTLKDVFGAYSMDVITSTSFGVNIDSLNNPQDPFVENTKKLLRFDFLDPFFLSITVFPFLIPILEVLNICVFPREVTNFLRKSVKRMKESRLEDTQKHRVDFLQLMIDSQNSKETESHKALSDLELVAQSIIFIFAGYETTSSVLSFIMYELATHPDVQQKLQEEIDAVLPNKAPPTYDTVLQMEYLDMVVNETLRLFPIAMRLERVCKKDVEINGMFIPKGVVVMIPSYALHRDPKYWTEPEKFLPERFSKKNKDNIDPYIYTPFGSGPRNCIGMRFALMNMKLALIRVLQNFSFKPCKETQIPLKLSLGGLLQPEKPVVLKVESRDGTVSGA
Cytochrome P450 2D6 (Homo sapiens), sequence (P10635 whole entry, looked up): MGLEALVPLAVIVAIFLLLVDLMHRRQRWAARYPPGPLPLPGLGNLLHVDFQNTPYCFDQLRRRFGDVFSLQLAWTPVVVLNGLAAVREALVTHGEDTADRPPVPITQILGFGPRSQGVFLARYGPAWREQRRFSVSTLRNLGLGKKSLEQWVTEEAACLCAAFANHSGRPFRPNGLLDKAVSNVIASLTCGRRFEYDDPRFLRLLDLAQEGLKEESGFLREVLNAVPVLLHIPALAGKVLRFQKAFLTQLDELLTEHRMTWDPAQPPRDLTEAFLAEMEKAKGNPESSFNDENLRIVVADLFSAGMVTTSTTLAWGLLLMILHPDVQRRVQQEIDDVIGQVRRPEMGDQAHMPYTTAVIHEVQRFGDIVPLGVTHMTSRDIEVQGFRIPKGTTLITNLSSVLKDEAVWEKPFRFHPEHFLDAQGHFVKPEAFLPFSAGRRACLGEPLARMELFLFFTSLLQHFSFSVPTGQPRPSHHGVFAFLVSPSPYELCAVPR

SMILES | Potency [1] | Potency [2] | Potency [3] | Potency [4] | Potency [5] | Potency [6] | Potency [7] | Potency [8]
CCCCCC1=C2CNC(CCC)(C(=O)OC)C=C2C(C)C1=O (stereo not drawn) | 31.6 µM (active) | inactive | inactive | inactive |  |  |  | 
CC[C@H]1C2=C3C(CC[C@H]4C(OCc5ccc(F)cc5C(F)(F)F)OC[C@](C)([C@@H]34)N(C(=O)OC(C)(C)C)C2)C2COC(=O)OCC21 (stereo partly drawn) | inactive | inactive | inactive | inactive |  |  |  | 
COC(=O)[C@H]1C[C@@H]1[C@H](NC(=O)c1cnccn1)c1ccccc1 | 15.8 µM (active) | inactive | inactive | inactive |  |  |  | 
COC(=O)[C@@]1(Cc2ccc(F)cc2)[C@@H]2C(=CC(=O)[C@H]2CC(=O)C(=O)N(C)C)CN1C(=O)c1ccccc1 | inactive | inactive | inactive | inactive |  |  |  | 
CCCC/C=C/C(NC(=O)c1ccco1)c1ccccc1 (stereo not drawn) | 5.01 µM (active) | inactive | inactive | inactive |  |  |  | 
C[C@H](CO)NC(=O)[C@H]1C[C@@H]1[C@H](NP(=O)(c1ccccc1)c1ccccc1)c1ccccc1 | inactive | inactive | inactive | inactive |  |  |  | 
COC(=O)[C@@]1(Cc2ccc(F)cc2)[C@@H]2C(=CC(=O)[C@H]2CC(=O)C(=O)N2CCCC2)CN1C(=O)c1ccccc1 | inactive | inactive | inactive | inactive |  |  |  | 
CC1(C)C(=O)C(c2ccccc2)=C2CN3C(=O)N(CCc4ccccc4)C(=O)C3(Cc3ccc(C(F)(F)F)cc3)C=C21 (stereo not drawn) | inactive | inactive | inactive | inactive |  |  |  | 
C=C(CC1([C@@H](NP(=O)(c2ccccc2)c2ccccc2)[C@H]2C[C@@H]2CCN(C(=O)OCC)S(=O)(=O)c2ccc(C)cc2)CC1)c1ccccc1 | inactive | inactive | inactive | inactive |  |  |  | 
COC(=O)C1(CC(C)C)C=C2C(=C(c3ccccc3)C(=O)C2C)CN1 (stereo not drawn) | 15.8 µM (active) | inactive | inactive | inactive |  |  |  | 
CCCC1(C(=O)OC)C=C2C(=C(C(C)C)C(=O)C2C)CN1 (stereo not drawn) | inactive | inactive | inactive | inactive |  |  |  | 
COC(=O)[C@@]1(Cc2ccc(F)cc2)[C@@H]2[C@@H](CC(=O)[C@H]2CC(=O)C(=O)N2CCCC2)CN1C(=O)c1ccccc1 | inactive | inactive | inactive | inactive |  |  |  | 
Cc1c2c(nc3ccccc13)-c1cccc(=O)n1C2 | 0.1 µM (active) | inactive | inactive | inactive |  |  |  | 
COC(=O)[C@H]1C[C@@H]1[C@H](NC(=O)Oc1ccc(F)cc1)c1ccccc1 | 1 µM (active) | inactive | inactive | inactive |  |  |  | 
C=C(CC1([C@@H](NP(=O)(c2ccccc2)c2ccccc2)[C@H]2C[C@@H]2CCCC)CC1)c1cccc(OC)c1 | 12.6 µM (active) | inactive | inactive | inactive |  |  |  | 
CCc1c2c(nc3ccc(OC)cc13)COC2 | 0.794 µM (active) | inactive | inactive | inactive |  |  |  | 
COC(=O)[C@@]1(Cc2ccccc2)[C@H]2c3cc(C(=O)N4CCCC4)n(CCc4ccccn4)c3C[C@H]2CN1C(=O)c1ccccc1 | inactive | inactive | inactive | inactive |  |  |  | 
CC1=C(C(=O)OCc2ccccc2)C(c2ccc([N+](=O)[O-])cc2)NC(=O)N1CCCCCC(=O)O (stereo not drawn) | 15.8 µM (active) | inactive | inactive | inactive |  |  |  | 
COC(=O)[C@H]1C[C@@H]1[C@H](NC(=O)c1cc(C)on1)c1ccccc1 | 15.8 µM (active) | inactive | inactive | inactive |  |  |  | 
CCC[C@@H]1C[C@@]1(CCC)C(NC(=O)c1cccs1)c1ccc(Cl)cc1 (stereo partly drawn) | 10 µM (active) | inactive | inactive | inactive |  |  |  | 
COC(=O)[C@@H]1C[C@H]1[C@@H](NC(=O)c1cnccn1)c1ccccc1 | 12.6 µM (active) | inactive | inactive | inactive |  |  |  | 
COCC1C2CC[C@H]3C(OCc4ccc(F)cc4C(F)(F)F)OC[C@]4(C)[C@H]3C2=C(CN4C(=O)OC(C)(C)C)[C@H](C)C1COC (stereo partly drawn) | 31.6 µM (active) | inactive | inactive | inactive |  |  |  | 
C=C1C(=O)C=C2CN(C(=O)c3ccccc3)[C@@](Cc3ccc(F)cc3)(C(=O)OC)[C@@H]12 | 15.8 µM (active) | inactive |  | inactive | 3.98 µM (active) | 7.94 µM (active) | 5.01 µM (active) | 

SMILES | Potency [1] | Potency [2] | Potency [3] | Potency [4] | Potency [5] | Potency [6] | Potency [7] | Potency [8]
C[C@@H](C(=O)NCCF)[C@H]1C[C@]1(C)[C@H](NC(=O)OCc1ccccc1)c1ccccc1 | 15.8 µM (active) | inactive | inactive | inactive |  |  | 1.26 µM (active) | 6.31 µM (active)
C[C@@]1(C(NC(=O)c2cccs2)c2ccc(-c3ccccc3)cc2)C[C@H]1C1CCCCC1 (stereo partly drawn) | inactive | inactive | inactive | inactive |  |  |  | 
CCC/C=C(\CCC)C(NS(=O)(=O)c1cccc2cccnc12)c1ccc(C(=O)OC)cc1 (stereo not drawn) | 6.31 µM (active) | inactive |  | inactive | 1.58 µM (active) | 5.01 µM (active) | 3.16 µM (active) | 
CCC/C=C(\CCC)C(NS(=O)(=O)c1ccc(C(F)(F)F)cc1)c1ccc(-c2ccccc2)cc1 (stereo not drawn) | inactive | inactive | inactive | inactive |  |  | 7.94 µM (active) | 
CCC/C=C(\CCC)C(NC(=O)c1cccs1)c1ccc(C(=O)OC)cc1 (stereo not drawn) | 5.01 µM (active) | inactive |  | inactive | 2 µM (active) | 1.26 µM (active) | 0.794 µM (active) | 
C[C@@H](C(=O)Nc1ccc2ccccc2c1)[C@H]1C[C@]1(C)[C@H](NS(=O)(=O)c1ccc(-c2ccccc2)cc1)c1ccccc1 | 15.8 µM (active) | inactive | inactive | inactive |  |  |  | 2 µM (active)
COC(=O)[C@@]1(Cc2ccc(OC)cc2)[C@H]2c3cc(C(=O)N4CCCC4)n(Cc4ccc(Cl)c(C(F)(F)F)c4)c3C[C@H]2CN1C(=O)c1ccccc1 | 12.6 µM (active) | inactive | inactive | inactive |  |  |  | 
COC(=O)[C@@]1(Cc2ccc(F)cc2)[C@H]2c3cc(C(=O)N4CCCC4)n(CCc4ccc(O)c(O)c4)c3C[C@H]2CN1C(=O)c1ccccc1 | 20 µM (active) | inactive |  | inactive | 3.16 µM (active) | 2.51 µM (active) |  | 
COc1ccc2nc3c(cc2c1)Cc1ccccc1-3 | 0.251 µM (active) | inactive |  | inactive | 6.31 µM (active) | 6.31 µM (active) |  | 6.31 µM (active)
CCC/C=C(\CCC)C(NC(=O)c1ccc(C(F)(F)F)cc1)c1ccc(C(F)(F)F)cc1 (stereo not drawn) | inactive | inactive | inactive | inactive |  |  |  | 
CC1=C(C(=O)OCc2ccccc2)C(c2ccc(Cl)cc2)NC(=O)N1CCCCCC(=O)O (stereo not drawn) | 25.1 µM (active) | inactive | inactive | inactive |  |  |  | 
CC(C)c1cccc2nc3c(c([Si](C)(C)C)c12)Cn1c-3cccc1=O | 15.8 µM (active) | inactive | inactive | inactive |  |  |  | 
COC(=O)[C@@]1(Cc2ccc(F)cc2)[C@H]2c3cc(C(=O)N4CCCC4)n(CCc4ccc(OC)c(Br)c4)c3C[C@H]2CN1C(=O)c1ccccc1 | 15.8 µM (active) | inactive |  | inactive | 3.16 µM (active) | 2.51 µM (active) | 5.01 µM (active) | 
CC[C@H]1C(=O)OC[C@@H]1Cc1cncn1C | inactive | inactive | inactive |  |  |  | inactive | inactive
O=C(NCc1cc(F)cc2c1OCCO2)[C@H]1C[C@@H]1[C@H](NP(=O)(c1ccccc1)c1ccccc1)c1ccccc1 | 15.8 µM (active) | inactive | inactive | inactive |  |  |  | 
C[C@@H](C(=O)O)[C@H]1C[C@]1(C)[C@H](NC(=O)OCc1ccccc1)c1ccccc1 | inactive | inactive | inactive | inactive |  |  | 7.94 µM (active) | 
CCCc1cc2c(n1CCc1ccc(Cl)cc1)C(C)C1CN(C(=O)c3ccccc3)C(C)(C(=O)OC)C21 (stereo not drawn) | 25.1 µM (active) | inactive | inactive | inactive |  |  | 6.31 µM (active) | 5.01 µM (active)
OC1c2ccccc2-c2nc3ccccc3cc21 (stereo not drawn) | 0.126 µM (active) | inactive | inactive | inactive |  |  |  | 20 µM (active)
C[C@@H](C(=O)NCc1ccccn1)[C@@H]1C[C@@]1(C)[C@@H](NC(=O)OCc1ccccc1)c1ccccc1 | 20 µM (active) | inactive | inactive | inactive |  |  | 2.51 µM (active) | 
COC(=O)[C@@H]1C[C@H]1[C@@H](NC(=O)c1ccccc1)c1ccccc1 | 5.01 µM (active) | inactive | inactive |  |  |  | 1.26 µM (active) | 
COC(=O)[C@@]1(Cc2ccccc2)[C@H]2c3cc(C(=O)N4CCCC4)n(Cc4ccc(O)c(OC)c4)c3C[C@H]2CN1C(=O)c1ccccc1 | 25.1 µM (active) | inactive |  | inactive | 2.51 µM (active) | 2 µM (active) | 0.501 µM (active) | 
C#CCCCC(=S)Nc1ccccc1 | 12.6 µM (active) | inactive | inactive | inactive |  |  |  | 
C[C@@H](C(=O)NCc1ccc(S(C)(=O)=O)cc1)[C@@H]1C[C@@]1(C)[C@@H](NC(=O)OCc1ccccc1)c1ccccc1 | 15.8 µM (active) | inactive | inactive | inactive |  |  | 1.26 µM (active) | 
